Measurements from ChEMBL document CHEMBL1201862, “PubChem BioAssay data set” (2004).
Out of some 270,000 compounds screened, about 5,800 (2.1%) were called active. About 16% were inconclusive and are not listed. The calls are words filed in the database; no cut-off is given here. Many of the other results were omitted from the sample, so actives are more common in it than they were.

Target: Microtubule-associated protein tau (Homo sapiens) (UniProt P10636)
Assay: qHTS for Inhibitors of Tau Fibril Formation, Thioflavin T Binding. [Related pubchem assays: 596 ]

Microtubule-associated protein tau (Homo sapiens), sequence (P10636 whole entry): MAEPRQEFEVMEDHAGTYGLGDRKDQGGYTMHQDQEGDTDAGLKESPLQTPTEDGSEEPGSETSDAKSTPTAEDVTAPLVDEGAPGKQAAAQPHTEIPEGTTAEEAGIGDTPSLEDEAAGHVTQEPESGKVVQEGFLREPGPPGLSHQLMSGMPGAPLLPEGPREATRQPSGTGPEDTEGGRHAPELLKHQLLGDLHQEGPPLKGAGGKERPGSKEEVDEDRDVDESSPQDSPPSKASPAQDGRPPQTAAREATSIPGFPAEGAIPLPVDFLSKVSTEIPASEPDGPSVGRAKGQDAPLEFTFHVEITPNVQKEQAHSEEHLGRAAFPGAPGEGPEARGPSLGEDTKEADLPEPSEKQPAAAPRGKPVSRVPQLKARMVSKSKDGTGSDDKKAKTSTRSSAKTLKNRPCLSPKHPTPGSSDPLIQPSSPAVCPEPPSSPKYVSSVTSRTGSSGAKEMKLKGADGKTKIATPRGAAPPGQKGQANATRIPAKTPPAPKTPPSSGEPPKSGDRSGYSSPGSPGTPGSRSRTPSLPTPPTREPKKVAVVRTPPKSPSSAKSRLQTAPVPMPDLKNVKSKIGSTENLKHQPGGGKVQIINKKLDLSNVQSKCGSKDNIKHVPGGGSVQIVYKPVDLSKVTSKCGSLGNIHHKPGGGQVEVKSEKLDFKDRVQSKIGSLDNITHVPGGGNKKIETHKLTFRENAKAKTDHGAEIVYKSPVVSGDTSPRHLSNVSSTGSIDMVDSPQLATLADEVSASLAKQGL

SMILES	Potency
O=C(O)c1cc(/N=N/c2ccc(S(=O)(=O)Nc3ccccn3)cc2)ccc1O	12.6 µM (active)
